Marburg entry inh = inhibitors of Marburg virus binding or cell entry; Marburg virus pseudotyped entry inhibition, cell reporter; 300,000 tested, 1.8% active; Potency, µM (highest dose often 37.8 µM), actives largely listed as inhibitors; AID 540276; calls by dose curve; tested in HEK293 cells
Lassa entry inh = inhibitors of Lassa virus binding or cell entry; Lassa virus pseudotype entry inhibition, cell reporter; Potency, µM (doses to about 37.9 µM), actives largely listed as inhibitors; 300,000 tested, 1.2% active; calls by dose curve; tested in HEK293 cells; note: nearly all actives have a fitted effect of over 50% in size
Sm TGR inh = blocks Schistosoma mansoni thioredoxin glutathione reductase; purified TGR, DTNB reduction, TNB absorbance 405 nm; 360,000 tested, 3% active; Potency, µM (series often up to 114 µM), hits mostly inhibitors; AID 485364; note: nearly all actives have a fitted effect of over 60% in size
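First, TGR (20 nM dispensed) and NADPH were mixed with compound. Second, a 15 min room-temperature incubation followed. Third, further NADPH and then DTNB were added to start the reaction. Finally, TNB absorbance was monitored kinetically.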
FMDV antiviral = foot and mouth disease virus antiviral activity; FMDV antiviral cell-based qHTS; Potency, µM (titrated, usually from 57.9 µM), actives largely listed as inhibitors; 410,000 tested, 1.2% active; AID 1159524; calls by dose curve; tested in HEK293T cells; note: read-out not given here; nearly all actives have a fitted effect of over 45% in size
HCV inh = HCV inhibition; AID 651820; Potency, µM (series often up to 41.8 µM), hits mostly inhibitors; 340,000 tested, 3.4% active; Huh7.5.1 HCVcc-Cre infection, luciferase reporter, 44 h
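Infectious HCVcc-Cre (~0.5 moi) was added to cells just after compound, with cells seeded 4 h earlier at 1,000 per well. Luciferase activity after 44 h culture reported infection; substrate was incubated 15 min at room temperature before reading.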
RE007 growth inh = less growth of the S. pombe RE007 Vpr strain. 360,000 tested, 0.21% active. S. pombe RE007 Vpr strain, BacTiter-Glo ATP luminescence, 24 h. Potency, µM (titrated, usually from 92.2 µM), usual class: inhibitors. AID 651644; active = well fitted falling curve with a large enough effect; inconclusive = small, poorly fitted or top-dose-only effect; inactive = no such curve, though single readings can be large or run the other way; note: nearly all actives have a fitted effect of over 50% in size
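Fission yeast strain RE007, carrying one chromosomally integrated HIV-1 vpr copy, was seeded at OD 0.01 in PMG+AL medium with 23 nL pinned compound. After 24 h at 30 °C and 99% humidity, viability was read by BacTiter-Glo luminescence.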
A number is an active result; ! = repeats disagree. Shown are actives, neighbours in structure and some others; about 7.2% of the full set was active somewhere. Unless noted, calls come from the whole dose curve; as a rule, active = well fitted curve in the direction sought with a large enough effect; inconclusive = small, poorly fitted or top-dose-only effect, or another doubt; inactive = no such curve, though single readings can be large; an effect the other way counts as inactive or inconclusive.

How did CS(=O)(=O)c1ccc(-c2cccc(NC(=O)c3ccc4c(c3)OCO4)c2)nn1 do in these assays?
FMDV antiviral: inactive; RE007 growth inh: inactive

What do the screens show for `Cc1ccnc(NC(=O)Cc2ccc(-c3ccccc3)cc2)c1`?
Sm TGR inh: inactive; FMDV antiviral: inactive; HCV inh: 4µM; RE007 growth inh: inactive

Results for Cc1ccc2[nH]c3c(N4CCOCC4)ncnc3c2c1 ?
Marburg entry inh: inactive; Lassa entry inh: inactive; Sm TGR inh: inactive; FMDV antiviral: inactive; HCV inh: inconclusive; RE007 growth inh: inactive

How did O=C(C1=C(O)C(=O)N(c2ncccn2)[C@@H]1c1cccc(Cl)c1)c1ccco1 do in these assays?
Marburg entry inh: inactive

How did COC(=O)N1C(=O)[C@](c2ccsc2)(C(C)C)N1C(=O)OC do in these assays?
Sm TGR inh: 32µM; FMDV antiviral: inconclusive; HCV inh: inactive; RE007 growth inh: inactive

How did Cn1c(SCC(=O)c2cc(Cl)c(Cl)s2)nnc1-c1ccco1 do in these assays?
Marburg entry inh: inactive; Lassa entry inh: inactive; Sm TGR inh: 25.1µM; FMDV antiviral: inactive; HCV inh: inactive; RE007 growth inh: inactive

Results for CCCCOc1nnc(-c2ccc(OCC)cc2)c2ccccc12 ?
Marburg entry inh: inconclusive; Lassa entry inh: inactive; Sm TGR inh: inactive; FMDV antiviral: inconclusive

How did CCCN1Cc2cccc(C(=O)Nc3ccccc3F)c2C1=O do in these assays?
Marburg entry inh: inactive; Lassa entry inh: inconclusive; Sm TGR inh: inactive; FMDV antiviral: inactive

How did Cc1ccc2scc(N3CCCCC3)c(=O)c2c1 do in these assays?
Lassa entry inh: inactive; Sm TGR inh: inactive; FMDV antiviral: inactive

How did C=CCOC(=O)N[C@H](c1cccc(OC)c1)[C@H](C)C=CCC(=O)OC do in these assays?
Marburg entry inh: inactive; Lassa entry inh: inconclusive

How did CCc1ccc(N2C(=O)CC(N3CCC(C(=O)OC)CC3)C2=O)cc1 (stereo unspecified) do in these assays?
Marburg entry inh: inactive; Lassa entry inh: inactive; Sm TGR inh: 56.2µM; FMDV antiviral: inactive; HCV inh: inactive; RE007 growth inh: 10µM

What do the screens show for `CC(C)c1ccc(/C=C(\C#N)c2nc(-c3ccc(O)cc3)cs2)cc1`?
Lassa entry inh: inactive; Sm TGR inh: inactive; FMDV antiviral: inactive

How did C[C@@H](NC(=O)c1ncn2c1C(=O)NC[C@@H]2C)c1ccccc1 do in these assays?
FMDV antiviral: inactive; RE007 growth inh: inactive

Results for Cc1ccsc1C(=O)NN=C1CCCCCC1 ?
Sm TGR inh: inactive; FMDV antiviral: inactive; HCV inh: inactive; RE007 growth inh: inactive

What do the screens show for `CCC(C)OC(=O)/C(C#N)=C\c1ccc(-c2ccccc2Cl)o1` (stereo unspecified)?
Lassa entry inh: inactive; Sm TGR inh: inactive; FMDV antiviral: inactive

How did CN(CC(=O)Nc1ccc(Cl)c(C(F)(F)F)c1)C(=O)C1CCN(C(=O)c2ccc(Cl)cc2)CC1 do in these assays?
FMDV antiviral: inactive; HCV inh: 11µM; RE007 growth inh: inactive

What do the screens show for `COc1ccc(-c2oc3ccc(N4CCOCC4)cc3c2C#CCO)cc1`?
FMDV antiviral: 28µM; HCV inh: inconclusive; RE007 growth inh: inactive

How did CCOc1ccc(-c2nc(N)ncc2-c2ccccc2)c(O)c1 do in these assays?
Marburg entry inh: inconclusive; Lassa entry inh: inactive; Sm TGR inh: inactive; FMDV antiviral: inconclusive; HCV inh: 10µM; RE007 growth inh: inactive

What do the screens show for `C=CC[C@@H]1C=C[C@@H](O/N=C\C[C@@H]2C=C[C@H](OC(C)=O)[C@H](COC(C)=O)O2)[C@@H](CO)O1`?
Marburg entry inh: inactive

How did CCCCC1(Cc2ccc([N+](=O)[O-])cc2)C(=O)N(c2ccccc2)N(c2ccccc2)C1=O do in these assays?
Marburg entry inh: 7.94µM; Lassa entry inh: inconclusive; Sm TGR inh: inactive; FMDV antiviral: inconclusive; HCV inh: 12.6µM; RE007 growth inh: inactive

How did Cc1cccc(NC(=O)C2CCN(S(=O)(=O)c3ccc4ccccc4c3)CC2)n1 do in these assays?
Marburg entry inh: inconclusive; Lassa entry inh: inconclusive; Sm TGR inh: inactive; FMDV antiviral: 25µM; HCV inh: inconclusive; RE007 growth inh: inactive

What do the screens show for `CNc1oc(/C=C/c2cc(OC)c(OC)c(OC)c2)nc1C#N`?
Marburg entry inh: inactive; Lassa entry inh: inactive; Sm TGR inh: inactive; FMDV antiviral: inactive

What do the screens show for `CC(=O)CSc1nc2cc3c(cc2cc1C#N)OCCO3`?
Marburg entry inh: 1.4µM; Lassa entry inh: inconclusive; Sm TGR inh: inactive; FMDV antiviral: inactive; HCV inh: inactive; RE007 growth inh: inactive

How did CCOc1ccccc1NC(=O)Cn1c(=O)n(Cc2ccccc2)c(=O)c2c1c1cc(C)ccc1n2C do in these assays?
Lassa entry inh: inactive; Sm TGR inh: inactive; FMDV antiviral: inactive

Results for CCN1CCOC(=O)C1CC(=O)Nc1ccc(C)c(Cl)c1 (stereo unspecified) ?
Marburg entry inh: inactive; Lassa entry inh: inactive; Sm TGR inh: 11µM; FMDV antiviral: inactive

What do the screens show for `COc1ccccc1NC(=O)CC(c1ccc(OC(C)C)cc1)c1ccccc1OC` (stereo unspecified)?
Marburg entry inh: inconclusive; Lassa entry inh: inactive; Sm TGR inh: inactive; FMDV antiviral: inactive; HCV inh: 11µM; RE007 growth inh: inactive

What do the screens show for `C#CCOCCOCCOCCNc1nc(N2CCN(C(=O)[C@H](Cc3ccc(O)cc3)n3cc([C@@H](N)C(C)CC)nn3)CC2)nc(N2CCN(C(=O)[C@H](CCCCN)n3cc([C@@H](N)CO)nn3)CC2)n1` (stereo partly specified)?
Sm TGR inh: inactive; FMDV antiviral: inactive; HCV inh: inactive; RE007 growth inh: inactive

How did CCC1C/C(=C\c2cccnc2)C(=O)/C(=C/c2cccnc2)C1 (stereo unspecified) do in these assays?
Marburg entry inh: 5.8µM; Lassa entry inh: 4.5µM; Sm TGR inh: inconclusive; FMDV antiviral: 3.5µM; HCV inh: inconclusive; RE007 growth inh: inconclusive

Results for CCCCn1nc(NC(=O)c2cccs2)c2cc3ccccc3nc21 ?
Marburg entry inh: 16µM; Lassa entry inh: inconclusive; Sm TGR inh: inactive; FMDV antiviral: inactive; HCV inh: inconclusive; RE007 growth inh: inactive

What do the screens show for `COc1ccc(-c2nc3cnc(N4CCOCC4)nc3n(Cc3cccs3)c2=O)cc1`?
FMDV antiviral: inactive
